Screens: PubChem BioAssay, several laboratories
Cav32 inh: Cav3.2 calcium influx blockers – cell-based, Fluo-4 calcium fluorescence, FDSS, MLSMR library, primary screen; B-score at 10 µM; Voltage-dependent T-type calcium channel subunit alpha-1H (Homo sapiens), O95180; Cav3.2-expressing cells; stronger effect = lower value; actives 4% (n = 100,000);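 active = single-dose well whose peak fluorescence ratio is a statistical outlier from its plate by either plate-standardised score or position-corrected B-score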
CYP2C19 inhib: blockers of cytochrome P450 2C19 activity – biochemical, luminescence, ADME assay, primary screen; P33261; CYP2C19 Supersomes, luciferin-H EGE luminescence, 30 min; inhibition, % at 5 µM; actives 21% (n = 96,000);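 active = CYP2C19 inhibition above a set limit at 5 µM in the primary screen, cut at about 50% in these data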;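 note: plate controls were negative control wells for no effect and 2.5 mM tranylcypromine positive control for full effect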
CYP2C9 activ: human CYP2C9 activators, primary screen, biochemical, luminescence; Cytochrome P450 2C9 (Homo sapiens), P11712; recombinant CYP2C9, luciferin-H conversion; stronger effect = higher value; factor 1 = untreated enzyme, 0 = blocked; activation factor at 5 µM; actives 1.4% (n = 96,000);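 active = activation factor of 2 or more for CYP2C9 at a 5 µM dose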;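 note: 0 = sulfaphenazole-blocked wells and 1 = vehicle-only wells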
Target sequence (P11712 whole entry, looked up): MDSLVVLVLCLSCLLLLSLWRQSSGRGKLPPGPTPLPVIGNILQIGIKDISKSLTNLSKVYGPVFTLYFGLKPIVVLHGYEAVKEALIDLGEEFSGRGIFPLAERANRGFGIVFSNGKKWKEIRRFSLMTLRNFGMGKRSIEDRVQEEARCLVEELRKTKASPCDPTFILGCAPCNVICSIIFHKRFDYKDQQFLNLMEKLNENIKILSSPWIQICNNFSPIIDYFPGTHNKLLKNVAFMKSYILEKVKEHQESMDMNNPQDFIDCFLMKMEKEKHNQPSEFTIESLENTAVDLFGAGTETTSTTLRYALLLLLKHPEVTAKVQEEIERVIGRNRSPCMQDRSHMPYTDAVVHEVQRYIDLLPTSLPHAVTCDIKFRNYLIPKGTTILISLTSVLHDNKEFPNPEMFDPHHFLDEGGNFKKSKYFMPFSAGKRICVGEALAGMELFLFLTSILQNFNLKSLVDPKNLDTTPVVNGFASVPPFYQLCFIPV
CYP2C9 inhib: blockers of cytochrome P450 2C9 activity – biochemical, luminescence, ADME assay, primary screen | P11712 | CYP2C9 Supersomes, luciferin-H conversion | inhibition, % at 5 µM | actives 20% (n = 96,000) | AID 777, 2007;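 active = blocking of liver enzyme CYP2C9 beyond about 50% at 5 µM, limit read from the data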
CYP2C19 activ: human CYP2C19 activators, primary screen, biochemical, luminescence; Cytochrome P450 2C19 (Homo sapiens), P33261; recombinant CYP2C19, luciferin-H EGE luminescence; stronger effect = higher value; 0 = fully inhibited enzyme, 1 = untreated enzyme; activation factor at 5 µM; 96,000 tested, under 10 active; AID 1025, 2008;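 active = activation factor of at least 2 at 5 µM in the primary screen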;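 note: 0 = wells with 2.5 mM tranylcypromine and 1 = vehicle-only wells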
* = called active by the depositor; · = no result given. Only some compounds are listed: those with a hit (about 27% of all), similar ones and a draw of the others.

SMILES | Cav32 inh | CYP2C19 inhib | CYP2C9 activ | CYP2C9 inhib | CYP2C19 activ
COCCn1nnnc1C(c1ccc2ncccc2c1)N1CCN(c2ccccc2F)CC1 (centres undefined) | 1.1 | 3 | 0.8 | 23 | 1
Cn1c(=O)c2c(nc(NCCCO)n2Cc2cccc(C(F)(F)F)c2)n(C)c1=O | 0.0026 | 59* | 0.7 | 29 | 0.4
Cc1sc2nc(SCC(=O)c3cc(C)n(CC4CCCO4)c3C)n(C(C)C)c(=O)c2c1C (centres undefined) | -4.1* | 82* | 0.1 | 88* | 0.2
CC(C)N(C(=O)CSc1nn2c(=O)c(C(C)(C)C)nnc2s1)c1ccccc1 | -10* | 88* | 0.1 | 89* | 0.1
CC1=C(C(=O)OCC(Br)(Br)Br)C(c2cccc([N+](=O)[O-])c2)NC(=O)N1CCCC(=O)O (centres undefined) | -1 | · | · | · | ·
COC(C[C@@H]1O[C@@H]1[C@H](O)COCc1ccccc1)OC | 0.37 | · | · | · | ·
CCOC(=O)c1c(CC(C)C)csc1NC(C)=O | -0.87 | 44 | 0.4 | 62* | 0.6
COc1ccc(NC(=O)CN2CCN(c3ccccc3Cl)CC2)cc1 | -2.3 | · | · | · | ·
Cc1sc2nc(SCC(=O)N(C)C)[nH]c(=O)c2c1C | -0.15 | 34 | 0.5 | 54* | 0.7
O=[N+]([O-])c1cc(C(F)(F)F)ccc1N/N=C/c1cc2ccccc2nc1Cl | · | -5 | 1 | -1 | 1
Cc1ccc2nc(NC(=O)CSCc3ccccc3)sc2c1 | -0.32 | 4 | 1 | 3 | 1
Cn1cnnc1SCCNS(=O)(=O)c1ccccc1 | -0.72 | 3 | 1 | -3 | 1
CCC(C(=O)O/N=C(\N)c1ccccc1)c1ccccc1 (centres undefined) | -3.6* | 22 | 0.7 | 28 | 0.8
COc1ccc(C(=O)N2CCCC(c3nc(-c4ccc(OC)c(OC)c4)no3)C2)c(OC)c1 (centres undefined) | -2.1 | 40 | 0.4 | 61* | 0.6
O=C(c1ccccc1F)N1CCc2ccccc21 | 0.42 | 62* | 3.5* | -250 | 0.4
O=C1CC(c2ccco2)Cc2nc(Nc3ccc(F)cc3)ncc21 (centres undefined) | 1.1 | 56* | 0.4 | 59* | 0.4
CC(C)(CNS(=O)(=O)c1ccc(F)cc1)CNS(=O)(=O)c1ccc(F)cc1 | · | 32 | 1 | 0 | 0.7
O=S(=O)(Nc1cc(Cl)ccn1)c1ccc(Cl)cc1 | -0.2 | 47 | 0.3 | 74* | 0.5
COc1ccc(CNC(=O)CN(C(=O)CCC(=O)Nc2ccccn2)c2ccccc2OC)cc1 | -4.2 | 44 | 0.4 | 64* | 0.6
C=CCNC(=O)N1C2=NC(C(=O)OC)=C(C(=O)OC)[C@@H]3N(Cc4ccccc4)c4ccccc4[C@]23C[C@H]1C(=O)OC | -1.6 | · | · | · | ·
Cc1ccc2[nH]c(=O)c(C(c3nnnn3C(C)(C)C)N(Cc3ccco3)CC3CCCO3)cc2c1 (centres undefined) | -1.1 | 9 | 1 | 4 | 0.9
O=C1c2ccccc2C(=O)C1c1nccc2ccccc12 | -0.96 | 45 | 0.4 | 58* | 0.5
O=C(CNC(=O)c1cccs1)OCC(=O)c1ccc2ccccc2c1 | 0.59 | 7 | 0.9 | 8 | 0.9
Cc1ccc(N(C(=O)c2csnn2)C(C(=O)NC(C)(C)C)c2cccs2)cc1 (centres undefined) | -0.83 | 77* | 0.9 | 6 | 0.2
COC(=O)C1=C[C@@H](C(=O)OC)C2C3=C(C(=O)C24CCCCC4)[C@H](C)n2c(=O)n(C)c(=O)n2[C@@H]3C1 (some centres undefined) | 0.0045 | · | · | · | ·
SMILES | Cav32 inh | CYP2C19 inhib | CYP2C9 activ | CYP2C9 inhib | CYP2C19 activ
COc1ccccc1NC(=O)C1=C(C)NC(SCC(=O)c2ccc(C)cc2)=C(C#N)C1c1ccco1 (centres undefined) | · | 84* | 0.1 | 90* | 0.2
Cn1c(CC2C(=O)Nc3ccc(Br)cc32)nc2ccccc2c1=O (centres undefined) | · | 45 | 0.2 | 82* | 0.5
CC1(C)CC2CC(C)(CN2S(=O)(=O)c2ccc(N)cc2)C1 (centres undefined) | -1.1 | 74* | 0.9 | 9 | 0.3
CC(C)(C)NC(=O)COC(=O)c1cc(F)c(F)cc1Cl | 1.1 | 77* | 1 | 1 | 0.2
Cc1nn(-c2ccccc2)c(C)c1/C=N/NC(=O)c1cc(C23CC4CC(CC(C4)C2)C3)[nH]n1 | 0.87 | 16 | 0.5 | 53* | 0.8
Cc1ccc(-c2cc(C(=O)Nc3nn[nH]n3)c3ccccc3n2)cc1 | 0.0027 | -14 | 0.9 | 12 | 1.1
COc1cc(NC(=O)CS(=O)(=O)c2ccccc2)cc(OC)c1OC | 0.091 | 66* | 0.7 | 31 | 0.3
CCOC(=O)c1sc(NC(=O)C(CC)Sc2nnc3c4ccccc4n(C(C)C)c3n2)nc1C (centres undefined) | -1.4 | 35 | 0.3 | 66* | 0.6
CCCCCCC1CCC(C(=O)Nn2c(C)nc3ccccc3c2=O)CC1 (centres undefined) | -0.7 | 42 | 0.1 | 91* | 0.6
CC(C)COc1ccc(-c2nnc(-c3ccncc3)o2)cc1 | -1.1 | 78* | 0.6 | 42 | 0.2
COC(=O)CNC(=O)COC(=O)c1cc(Cl)cc(Cl)c1N | 0.14 | · | · | · | ·
Cc1cccc(N(C(=O)CNC(=O)c2ccco2)C(C(=O)NC2CCCC2)c2ccncc2)c1 (centres undefined) | 0.11 | · | · | · | ·
COc1cc(O)c(C(C)=O)c(CC(=O)O)c1 | 0.82 | · | · | · | ·
Cc1ccc(S(=O)(=O)NCC(=O)OC(C(=O)c2ccccc2)c2ccccc2)cc1 (centres undefined) | -3.5* | 47 | 0.4 | 57* | 0.5
Cc1cccnc1NC(=O)CCCN1C(=O)c2ccccc2C1=O | 0.78 | 7 | 2.1* | -110 | 0.9
CC(=O)Nc1ccc(NC(=O)CCCCCN2C(=O)c3ccccc3C2=O)cc1 | 0.046 | 40 | 0.1 | 92* | 0.6
Cc1cc(C)n(C(=O)CNC(=O)CCc2ccccc2)n1 | -0.84 | 9 | 1.9 | -87 | 0.9
Cn1c(CO)cnc1SCc1ccc(Cl)cc1 | 0.0042 | 84* | 0.8 | 17 | 0.2
CCN(C(=O)CSc1nnc(NC2CCCCC2)s1)C1CCS(=O)(=O)C1 (centres undefined) | 0.2 | -23 | 1.1 | -7 | 1.2
CCOC(=O)CNC(=O)c1sc2ncnc(N3CCc4ccccc4C3)c2c1C | · | 79* | 0 | 98* | 0.2
CCOC(=O)C1CCN(c2c(NC3CCCc4ccccc43)c(=O)c2=O)CC1 (centres undefined) | -0.059 | -13 | 1 | 2 | 1.1
O=C1c2ccccc2C(=O)N1CCSc1nnc(-c2ccco2)n1Cc1ccccc1 | -1.8 | 97* | 0.3 | 65* | 0
CC1(C)Cc2c(c(N3CCOCC3)nc3sc(-c4ccc(C(=O)O)o4)c(N)c23)CO1 | 0.42 | · | · | · | ·
CC1(C)Cc2nc3sc4c(SCC(=O)NCc5ccccc5)ncnc4c3cc2CO1 | -0.11 | 83* | 0.3 | 73* | 0.2
CN(C)S(=O)(=O)c1cccc(C(=O)NCCc2ccccc2)c1 | · | 4 | 1 | -4 | 1
NC(=O)CC(NC(=O)Cc1cccc2ccccc12)c1ccc(NCCc2ccccc2F)c([N+](=O)[O-])c1 (centres undefined) | -0.069 | · | · | · | ·
